Screening data: PubChem, National Center for Advancing Translational Sciences (NCATS)
Shown are actives, neighbours in structure and some others; about 19% of the full set was active somewhere.
HepG2 viability = kills HepG2 cells in TGF-b inhibitor counter-screen | HepG2 CAGA-GFP viability, ATP luminescence, 18 h | Potency, µM (top dose mostly 46.1 µM), for inactives: top-dose activity change, negative = cytotoxicity, hits mostly cytotoxic | 410,000 compounds, 0.76% hits; note: potency is the fitted concentration of half-maximal effect
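HepG2 CAGA-GFP cells (1000/well, DMEM with 1% FBS) received compound, then TGF-beta at 500 pg/mL final, and were incubated 18 hours at 37 degrees C. Viability was read by CellTiter-Glo luminescence. Media-only wells were set as complete cell-killing and DMSO as no toxicity.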
DT40 TDP1 no CPT = qHTS for Inhibitors of human tyrosyl-DNA phosphodiesterase 1 (TDP1): qHTS in cells in absence of CPT. DT40 Tdp1-/- hTDP1 cells, no CPT, ATP luminescence, 48 h. 420,000 compounds, 15% hits. Potency, µM (series often up to 46.2 µM), without a hit: at the highest dose activity change, negative = growth inhibition, usual class: inhibitors. AID 686978, 2013; note: potency is the fitted concentration of half-maximal effect; % is set by controls: 0 for no effect and ±100 for the full control effect; nearly all actives have a fitted effect of over 55% in size
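Chicken DT40 Tdp1-/- cells stably complemented with human TDP1 were seeded at 400 cells/well with DMSO in place of 20 nM camptothecin. After compound pinning, cells grew at least 48 hr at 37 °C; viability read by CellTiter-Glo luminescence.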
TGFb SMAD3 inh = TGF-b pathway inhibition. HepG2 CAGA-GFP TGF-b/SMAD3 reporter, GFP fluorescence, 18 h; TGF-beta stimulated, 500 pg/mL final. Potency, µM (doses to about 46.1 µM), inactives show at the top dose activity, negative = inhibition, most hits filed as inhibitors. 410,000 compounds, 1.2% hits. AID 588855; note: potency is the fitted concentration of half-maximal effect; % is set by controls: 0 for no effect and ±100 for the full control effect; nearly all actives have a fitted effect of over 65% in size
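Per well, imaged GFP fluorescence of HEPG2 CAGA-GFP cells gives the signal; cells get compound, then TGF-beta (500 pg/mL final), 18 h at 37 degrees C; %Activity versus -TGF-beta and +DMSO controls.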
ASM inhibitor = human S-ASM enzyme inhibition; P17405; placental ASM, HMU-PC fluorogenic substrate, 60 min; Potency, µM (highest dose often 57.5 µM), for the others: at the highest dose activity change, negative = inhibition, actives largely listed as inhibitors; 340,000 compounds, 0.006% hits; note: potency is the fitted concentration of half-maximal effect
Target sequence (P17405 47-631 limits assumed): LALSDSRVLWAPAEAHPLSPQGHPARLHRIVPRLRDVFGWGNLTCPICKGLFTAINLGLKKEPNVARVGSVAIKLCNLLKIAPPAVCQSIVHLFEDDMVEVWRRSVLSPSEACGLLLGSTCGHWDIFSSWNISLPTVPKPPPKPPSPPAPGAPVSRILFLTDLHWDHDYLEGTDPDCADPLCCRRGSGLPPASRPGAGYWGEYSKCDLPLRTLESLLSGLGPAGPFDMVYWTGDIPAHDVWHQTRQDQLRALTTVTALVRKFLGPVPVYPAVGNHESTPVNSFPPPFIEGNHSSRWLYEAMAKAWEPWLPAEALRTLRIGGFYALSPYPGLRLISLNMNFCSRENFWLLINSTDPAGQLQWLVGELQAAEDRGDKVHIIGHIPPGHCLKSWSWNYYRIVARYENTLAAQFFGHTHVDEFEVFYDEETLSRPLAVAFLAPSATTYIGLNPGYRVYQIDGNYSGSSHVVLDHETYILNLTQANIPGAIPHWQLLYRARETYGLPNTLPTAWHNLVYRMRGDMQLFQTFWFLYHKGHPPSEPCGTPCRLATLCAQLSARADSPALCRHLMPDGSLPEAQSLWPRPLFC
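Fluorescence read-out (Ex 386 nm, Em 447 nm) after stopping the reaction at pH 10. Enzyme: ASM from human placenta; substrate HMU-PC0, 9 uM final; 60 min, 37 °C. Compound preincubation 10 min, ambient temperature.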
TDP1 cell CPT = growth inhibition of DT40 Tdp1-/-;hTDP1 cells with camptothecin (screen for TDP1 inhibitors) | chicken DT40 Tdp1-/-;hTDP1 cells + 20 nM CPT, ATP luminescence, 48 h | Potency, µM (doses to about 46.2 µM), inactives show top-dose activity change, negative = growth inhibition, actives largely listed as inhibitors | 420,000 compounds, 12% hits | AID 686979; note: potency is the fitted concentration of half-maximal effect; % is set by controls: 0 for no effect and ±100 for the full control effect; nearly all actives have a fitted effect of over 55% in size
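Chicken DT40 Tdp1-/- cells stably complemented with human TDP1 were seeded at 400 cells/well in medium containing 20 nM camptothecin, exposed to pin-transferred compounds, and grown at 37 °C for at least 48 hr. Viability was read as ATP luminescence.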
IL-1B inflam inh = blocks inflammasome-driven IL-1 beta release | THP-1 LPS/ATP IL-1B secretion, AlphaLISA, 16 h; active compounds read low | activity change, % at 57.5 µM | 360,000 compounds, 4.7% hits | AID 743279; in the data active = activity change below about -50%; inconclusive = mostly about -30% to -49%; note: % is set by controls: 0 for no effect and ±100 for the full control effect
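Secreted IL-1B measured by AlphaLISA bead assay after 16 h compound exposure of THP-1 cells; compounds (final up to 57.5 uM) added 1 h before LPS (250 ng/mL) and ATP (1.25 mM) stimulation; lower signal means less secretion.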
The depositor's hits bear a star; ? = inconclusive; · = not tested or not shown; ! = a repeat was not active. Unless noted, calls come from the whole dose curve; as a rule, active = well fitted curve in the direction sought with a large enough effect; inconclusive = small, poorly fitted or top-dose-only effect, or another doubt; inactive = no such curve, though single readings can be large; an effect the other way counts as inactive or inconclusive.

SMILES	HepG2 viability	DT40 TDP1 no CPT	TGFb SMAD3 inh	ASM inhibitor	TDP1 cell CPT	IL-1B inflam inh
CCN(CC)/[N+]([O-])=N/OCOC(=O)C(C)c1ccc(CC(C)C)cc1 (stereo not given)	-9%	·	-12%	·	·	·
COc1cc(CN(C(=O)c2ccc(Cl)cc2)C2CCS(=O)(=O)C2)cc(OC)c1OC (stereo not given)	3%	-4%	-12%	·	0%	·
Cc1sc(NC(=O)Nc2ccccc2)c(C(N)=O)c1C	-3%	-24%	-6%	11%	?	-76*
COc1ccc(OC)c(NC(=O)C2(C)CCN2Cc2ccsc2)c1 (stereo not given)	-3%	12µM*	-8%	·	16µM*	-9
O=C(CCSc1ccc(Cl)cc1)c1ccco1	-87%	2.1µM*	11µM*	-3%	2.1µM*	-96*
Cc1ccc(C(=O)Nc2cccc(C(=O)O)c2)cc1S(=O)(=O)N1CCOCC1	-10%	-1%	-15%	-1%	8%	10
O=Cc1cn[nH]c1-c1ccccc1	-2%	-20%	13%	6%	2%	4
COc1ccc(OCC(=O)N2CCN(c3nnc(-c4ccc(C)cc4)c4ccccc34)CC2)cc1	3%	16µM*	-27%	-11%	16µM*	-84*
O=C(NCc1cccnc1)c1cc(C2CCCN(S(=O)(=O)c3cccc4cccnc34)C2)on1 (stereo not given)	2%	21µM*	6%	·	23µM*	8
CN(C(=O)c1cccc(NC(=O)c2ccco2)c1)c1ccccc1	-7%	-5%	14%	-1%	-4%	0
C=CCOC(=O)C1=C[C@@H](c2ccccc2)[C@H](CCCO)[C@@H](OCC)O1	23%	?	-8%	3%	15µM*	16
COc1ccc(-c2cc(=Nc3ccc(C)cc3)c3ccccc3o2)cc1	-22%	?	-5%	-24%	?	?
CCCC(=O)N1CCc2cc(OC)c(OC)cc2C1COc1ccccc1OC (stereo not given)	-1%	18µM*!	-2%	1%	?	0
COc1ccc(C(=O)OCC(=O)c2ccc3[nH]c(=O)[nH]c3c2)c(OC)c1OC	4%	10%	8%	-3%	21%	0
COc1ccc2cnn(-c3ccccc3)c(=O)c2c1OC	-10%	?	10%	6%	?	-18
Cc1ccc(S(=O)(=O)N(C)C)cc1NC(=S)NC1CCCC(C)C1C (stereo not given)	9%	?	-1%	·	21µM*	-4
CCOc1ccc2[nH]c3c(N4CCC5(CC4)OCCO5)ncnc3c2c1	10%	23µM*	-16%	193%	23µM*	?
Cc1noc(/C=C/N(C)C)c1S(=O)(=O)N1CCCC(C(=O)NC2CCCCC2C)C1 (stereo not given)	-24%	21µM*	1%	3%	?	-13
CCN(C[C@H]1N[C@@](Cc2ccccc2)(C(=O)OC)[C@H]2C(=O)N(Cc3ccccc3)C(=O)[C@@H]12)C(=O)NC(C)C	-10%	?	-17%	2%	?	24
COc1ccc(CCNC(=O)c2ccccc2NC(=O)C2=C(C)OCCS2)c(OC)c1	-13%	10µM*	3%	6%	21µM*	0
CCc1ccc(Nc2nnc(SCC(=O)NC(=O)CN3CCCC3=O)s2)cc1	4%	21%	-9%	-1%	0%	5
COc1ccc(C(=O)/C=C/c2ccc3c(c2)OCCO3)cc1	-12%	?	0%	101%	?	-93*
CCOC(=O)C1=C(CSc2nc3c(cc2C#N)CN(C)CC3)OC(N)=C(C#N)C1c1ccccc1 (stereo not given)	3%	29µM*	36%	31%	?	2
CN1CCN(CC(O)COc2ccc(S(=O)(=O)N3CCOCC3)cc2)CC1 (stereo not given)	-2%	13%	5%	2%	2%	-7
O=C(Nc1cccc(Cl)c1)C1=Cc2cc(Cl)ccc2OC1	-30%	?	?	-15%	?	-6
SMILES	HepG2 viability	DT40 TDP1 no CPT	TGFb SMAD3 inh	ASM inhibitor	TDP1 cell CPT	IL-1B inflam inh
CCCCCCCCN1C(=O)[C@H](CC(=O)NCCC(C)C)C[C@@]2(C(=O)OC)CC(C)(C)CC=C12	·	?	·	·	?	-7
CN1CCc2c(sc3c2c(=O)n(-c2ccccc2)c2nnc(SCc4ccc(Cl)cc4)n32)C1	-17%	?	0%	-1%	13µM*	-81*
O=C(NC1CCC(O)CC1)c1ccc2c(c1)S(=O)(=O)N=C1CCCCCN12 (stereo not given)	-2%	22%	-4%	0%	-2%	14
C#CCNC(=O)C1=C[C@H](C2CC2)C[C@H](OCCCCO)O1	0%	20%	-5%	2%	3%	17
CCOc1ccc(C(=O)c2cn(Cc3ccccc3OC)c3cc4c(cc3c2=O)OCCO4)cc1	-25%	15µM*	-3%	·	?	·
CCOc1ccc(C(=O)Nc2ccc3nn(-c4ccc(OC)c(Cl)c4)nc3c2)cc1	0%	·	0%	·	·	·
O=C(Nc1cccc(NC(=O)c2ccccc2Cl)c1)c1ccco1	-10%	-13%	-3%	-1%	-27%	-2
CCN(CCCNc1ncnc2nc[nH]c12)c1cccc(C)c1	-22%	?	?	3%	18µM*	40
Cc1cc([N+](=O)[O-])nn1CCCC(=O)Nc1cc(Oc2ccc(F)cc2)cc([N+](=O)[O-])c1	7%	?	9%	-9%	?	?
Cc1ccc(Nc2sc(C(=O)c3ccc(F)cc3)c(N)c2S(=O)(=O)c2ccc(C)cc2)cc1	-21%	?	-3%	·	18µM*	·
CC(/C=C/c1ccccc1)=N\Nc1ccccc1[N+](=O)[O-]	-18%	?	8%	-18%	-26%	-1
COc1cccc(N2CC(NC(=O)c3ccc(S(=O)(=O)N4CCCCC4)cc3)CC2=O)c1 (stereo not given)	-1%	?	-25%	·	?	·
Cc1ccc2c(c1)ncc[n+]2CC(=O)c1ccc(F)cc1	-29%	10µM*	?	·	10µM*	·
COc1cccc(-c2ccc3ncnc(NCc4cccc(C)c4)c3c2)c1	-13%	·	?	-20%	·	·
COc1ccccc1-n1c(N)cc(=O)nc1SCC(=O)Nc1cc(C)on1	6%	1%	78%	0%	0%	22
Cc1ccc(NC(=O)CN(Cc2ccco2)Cc2ccccc2O)cc1C	-15%	?	?	-9%	?	-62*
COc1ccccc1CC(=O)Nc1ccc2nc(Nc3cccc(C(F)(F)F)c3)cc(C)c2c1	-33%	5.8µM*	0%	·	7.3µM*	·
